PubChem BioAssay AID1159580 (chemical genetic matrix, 2015)
Values joined by “and” are separate entries in the source; they are usually repeats but may differ in a detail not shown here. Identical values can stand only once. About 2,000 (36%) of roughly 5,500 compounds were called active. Not shown: some 18% with an inconclusive outcome. Rule as the data show it: active = normalized growth mostly below about 0.91 (no sharp cut-off); inconclusive = no clear call, values can overlap the other calls; inactive = mostly above about 0.92. Some of the results follow.

Assay: chemical genetic growth profiling, strain panel (AID 1159580);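 also: tested at 20 µM; growth read once vehicle control cultures reached saturation at 30 °C; 1 = growth at the plate median or of vehicle wells; lower values mean less growth of the strain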
Conditions: S. cerevisiae deletion strains, growth OD

Measured: normalized growth

CC(NC(C)(C)C)C(=O)c1cccc(Cl)c1 (stereo not given)
inactive: locus YAL013W, strain DEP1, hits give low values 1.01 | locus YAL021C, strain ccr4, hits give low values 1.02 | locus YAL026C, strain drs2, hits give low values 1 | locus YAL030W, strain snc1, hits give low values 0.998 | locus YAL040C, strain CLN3, hits give low values 0.958 | locus YBL061C, strain skt5, hits give low values 0.993 | locus YBR009C, strain hhf1, hits give low values 1 | locus YBR021W, strain FUR4, hits give low values 0.995 | locus YBR023C, strain chs3, hits give low values 0.996 | locus YBR171W, strain sec66, hits give low values 0.996 | locus YBR229C, strain ROT2, hits give low values 1 | locus YBR231C, strain swc5, hits give low values 1 | locus YBR279W, strain paf1, hits give low values 0.998 | locus YCL011C, strain gbp2, hits give low values 1 | locus YCL016C, strain dcc1, hits give low values 0.995 | locus YCL029C, strain bik1, hits give low values 1.05 | locus YCL061C, strain MRC1, hits give low values 0.994 | locus YCL069W, strain vba3, hits give low values 0.994 | locus YCR088W, strain abp1, hits give low values 1 | locus YDL005C, strain med2, hits give low values 0.993 | locus YDL035C, strain GPR1, hits give low values 1.01 | locus YDL040C, strain nat1, hits give low values 0.994 | locus YDL074C, strain BRE1, hits give low values 0.988 | locus YDL101C, strain DUN1, hits give low values 1.02 | locus YDL134C, strain PPH21, hits give low values 1 | locus YDL185W, strain tfp1, hits give low values 1.02 | locus YDL192W, strain arf1, hits give low values 1.03 | locus YDR001C, strain nth1, hits give low values 1.01 | locus YDR069C, strain doa4, hits give low values 1 | locus YDR101C, strain arx1, hits give low values 1.03 | locus YDR137W, strain rgp1, hits give low values 1 | locus YDR150W, strain NUM1, hits give low values 1.01 and 0.976 | locus YDR159W, strain sac3, hits give low values 0.997 | locus YDR162C, strain NBP2, hits give low values 1.01 | locus YDR195W, strain ref2 0.989 | locus YDR297W, strain sur2, hits give low values 1 | locus YDR318W, strain mcm21, hits give low values 1.02 | locus YDR334W, strain swr1, hits give low values 0.986 | locus YDR335W, strain msn5, hits give low values 1 | locus YDR363W, strain ESC2, hits give low values 1.02 | locus YDR388W, hits give low values 1.02 | locus YDR392W, strain spt3, hits give low values 0.978 | locus YDR502C, strain sam2, hits give low values 1.04 | locus YEL003W, strain gim4, hits give low values 1 | locus YEL037C, strain rad23, hits give low values 1 | locus YEL061C, strain CIN8 (second series), hits give low values 1 | locus YEL061C, strain CIN8, hits give low values 1.01 | locus YER002W, strain NOP16, hits give low values 0.979 | locus YER015W, strain faa2, hits give low values 1 | locus YER016W, strain bim1, hits give low values 1 | locus YER110C, hits give low values 1.05 | locus YER111C, strain swi4, hits give low values 0.987 | locus YER155C, strain BEM2 (second series), hits give low values 1.01 | locus YER155C, strain BEM2, hits give low values 1 | locus YER167W, strain BCK2, hits give low values 1.01 | locus YFR010W, strain ubp6, hits give low values 1 | locus YGL078C, strain dbp3, hits give low values 1 | locus YGL086W, strain mad1, hits give low values 1 | locus YGL167C, strain pmr1, hits give low values 0.991 | locus YGL173C, strain kem1, hits give low values 0.977 | locus YGL227W, strain vid30, hits give low values 0.992 | locus YGL240W, strain doc1, hits give low values 1.02 | locus YGL248W, strain PDE1, hits give low values 1.01 | locus YGL253W, strain hxk2, hits give low values 0.992 | locus YGR078C, strain PAC10, hits give low values 1.01 | locus YGR135W, strain pre9, hits give low values 1.02 | locus YGR229C, strain SMI1, hits give low values 0.999 | locus YGR252W, strain gcn5, hits give low values 0.989 | locus YHR013C, strain ard1, hits give low values 0.976 | locus YHR027C, strain rpn1, hits give low values 0.996 | locus YHR030C, strain SLT2, hits give low values 1.01 and 1 | locus YHR079C, strain IRE1 (second series), hits give low values 1.02 | locus YHR079C, strain IRE1, hits give low values 0.999 | locus YHR094C, strain hxt1, hits give low values 1.02 | locus YHR129C, strain ARP1, hits give low values 1.02 | locus YHR142W, strain chs7, hits give low values 1 | locus YHR200W, strain rpn10, hits give low values 1.02 | locus YIL066C, strain RNR3, hits give low values 1.01 | locus YIL073C, strain SPO22, hits give low values 1.07 | locus YIL125W, strain kgd1, hits give low values 1.02 | locus YIR030C, strain dcg1, hits give low values 1.04 | locus YJL092W, strain hpr5, hits give low values 0.995 | locus YJL095W, strain BCK1 (second series), hits give low values 0.997 | locus YJL095W, strain BCK1, hits give low values 1.01 and 0.995 | locus YJL115W, strain asf1, hits give low values 0.996 | locus YJL129C, strain trk1, hits give low values 1.01 | locus YJL134W, strain LCB3, hits give low values 1.01 | locus YJL154C, strain vps35, hits give low values 1.01 | locus YJL164C, strain tpk1, hits give low values 1 | locus YJL166W, strain qcr8, hits give low values 0.993 | locus YJL168C, strain set2, hits give low values 1.02 | locus YJL187C, strain SWE1 (second series), hits give low values 1.02 | locus YJL187C, strain SWE1, hits give low values 0.996 | locus YJR043C, strain POL32, hits give low values 1 | locus YJR066W, strain TOR1, hits give low values 0.969
